Test results from PubChem BioAssay.

Experiment: compounds binding Alexa647 anti-His antibody – biochemical, small-molecule microarray, 635 nm fluorescence, artefact control for SMM control protein annotation, primary screen (AID 1128);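 note: score merges feature fluorescence with signal-to-noise for each printed compound spot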
Conditions: higher = more signal
`CCOC(=O)CCN1C(=O)[C@H]2[C@H]3[C@H](O)[C@H](O)CC(=NOC[C@@H](O)COCc4ccco4)[C@@H]3CC[C@H]2C1=O` showed a composite z-score of 1.08. `COc1ccc([Si](C)(C)[C@H]2[C@H](CC(=O)N3CCC[C@H]3CO)O[C@@]3(C(=O)N(Cc4cccc(N5C(=O)COc6ccccc65)c4)c4ccccc43)[C@@H]2C)cc1` gave a composite z-score of 0.514. `CC(=O)OC[C@H]1O[C@H](CCON=C(C)CCC(=O)OC[C@H]2O[C@H](C#Cc3ccccc3)C=C[C@@H]2Oc2ccc(C)cc2)C=C[C@@H]1OC(C)=O` gave a composite z-score of 0.0004. `CCOC(=O)[C@H](CC(C)C)NC(=O)CCC1CC(OC(=O)NCc2cccc3ccccc23)CC2(CCCC(COC(=O)NCCN3CCOCC3)O2)O1` (stereo not given in full) gave a composite z-score of 0.804. With `CN1C(=O)C2C=CC(C(O)C(c3ccccc3)c3ccccc3)N(NC(=O)OC(C)(C)C)C2C1=O` (stereo not given) the composite z-score was 1.88. For `Cc1cc2c(c(=O)o1)[C@H](O)[C@H]1O[C@H]1C2=O`, the composite z-score was -0.633. In the case of `O=C(NN=C1C[C@@H](O)[C@@H](O)[C@@H]2[C@@H]3C(=O)N(c4cccc(Oc5ccccc5)c4)C(=O)[C@@H]3CC[C@@H]12)OCc1ccccc1`, the composite z-score was -0.0621. `COC(=O)C1=CCC(c2cccc(Cl)c2)O1` (stereo not given) showed a composite z-score of 0.192. Compound `NC(=O)NCC#Cc1ccc2c(c1)[C@]1(C(=O)N2)[C@H](c2ccc(O)cc2)N2[C@H](c3ccccc3)[C@H](c3ccccc3)OC(=O)[C@H]2[C@@H]1C(=O)N1CCCCCCC1` has a composite z-score of 0.687. With `CC(C)[C@@H](OCc1ccccc1)[C@H](C)C=NOC[C@@H](C)[C@H](OCc1ccccc1)C(C)C` the composite z-score was 0.0377.
